Bioassay records from PubChem BioAssay.
In the library only some 3% were active in any assay of this set; here they are far more common.
S16 F2sN tox – cytotoxicity in S16 Pmp22-F2sN Schwann cells; S16 Pmp22-F2sN Schwann cells viability, CellTiter-Glo, 24 h; Potency, µM (doses to about 57.5 µM), hits mostly cytotoxic; AID 1508642; actives 0.48% (n = 43,000); also: nearly all actives have a fitted effect of over 65% in size
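Rat S16 Schwann reporter line, 24 h treatment with library compounds delivered at 23 nL per well. Cell viability by CellTiter-Glo luminescence.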
p53null 39C kill – selectivity test: cytotoxicity in p53 null cells, nonpermissive temperature. actives 0.97% (n = 55,000). H1299 p53-null (neo) cells, 39C, ATPlite viability, 24 h. Potency, µM (top dose mostly 46.1 µM), usual class: cytotoxic; also: nearly all actives have a fitted effect of over 50% in size
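Luminescent ATP signal reported cell survival after H1299 lines (neo, p53 null; or p53 A138V) received up to 46 uM compound and 24 hr incubation at 39C.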
p53null 32C tox – p53 null cell cytotoxicity, permissive temperature; AID 903; H1299-neo p53 null cells, ATP luminescence, 24 h, 32C; actives 0.62% (n = 55,000); Potency, µM (doses to about 46.1 µM), most hits filed as cytotoxic; also: nearly all actives have a fitted effect of over 55% in size
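H1299-neo, 600 cells/well; overnight 37C; cpd up to 46 uM, 24 h at 32C; ATPlite luminescence after 20 min RT; normalized to DMSO (0%) and tamoxifen 100 uM (100% kill); Hill-fit AC50.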
mTORC1 inh – inhibitors of mTORC1 signaling in Tsc2-/- p53-/- MEF cells; Tsc2-/- p53-/- MEF, phospho-rpS6 immunofluorescence/PI, 24 h; Potency, µM (titrated, usually from 38.3 µM), actives largely listed as inhibitors; actives 0.78% (n = 44,000); AID 493208; also: nearly all actives have a fitted effect of over 50% in size
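Tsc2-/-, p53-/- MEFs (empty-vector stable line) in DMEM + 10% FBS were treated with compounds 24 h at 37 degree Celsius, fixed, and immunostained for phospho-rpS6 (Alexa-488) with propidium iodide counterstain. Laser-scanning cytometry gave % positive cells, normalized against 7.5 nM rapamycin and DMSO.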
PMP22 txn – modulators of PMP22 gene transcription in S16 Schwann cells; S16 Pmp22-F2sN Schwann cells (luciferase reporters placed in the Pmp22 gene), FLuc/NLuc coincidence luminescence, 24 h; actives 2% (n = 43,000); Potency, µM (series often up to 57.5 µM), most hits filed as inhibitors; active = clear falling dose curves in both reporters; inconclusive = both reporters move, but less clearly or upward; inactive = either reporter flat; the % is the NLuc reporter signal
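qHTS, 1536-well. Cells seeded, compounds added by pin tool, 24 h 37C. Nano-Glo reagent 1 (lysis/FLuc), 10 min RT, read; Stop&Glo, 10 min RT, read NLuc.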
OvCa metastasis – ovarian cancer metastasis inhibition, 3D TME model; Potency, µM (highest dose often 45.8 µM), hits mostly inhibitors; actives 0.1% (n = 46,000); SKOV3ip1-GFP adhesion/invasion on 3D omental model, fluorescence; also: nearly all actives have a fitted effect of over 65% in size
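Adhesion/invasion was scored as fixed GFP-labeled SKOV3ip1 cell counts (488/509 nm), normalized to DMSO and tomatine controls. Cancer cells in serum-free medium, with four compound doses (0.36-46 umol/L), sat 2 hr at RT then 16 hr at 37 C on a 48 hr fibroblast/mesothelial/ECM culture.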
Numbers stand for hits; 0 = inactive; ? = inconclusive; - = no result shown. Unless noted, calls follow the shape of the dose curve; as a rule, active = well fitted curve in the direction sought with a large enough effect; inconclusive = small, poorly fitted or top-dose-only effect, or another doubt; inactive = no such curve, though single readings can be large; an effect the other way counts as inactive or inconclusive.

SMILES | S16 F2sN tox | p53null 39C kill | p53null 32C tox | mTORC1 inh | PMP22 txn | OvCa metastasis
Cc1cncn1CCc1nc2c3ccccc3nc(SCC(=O)Nc3cccc(Cl)c3)n2n1 | 28µM | ? | ? | ? | ? | ?
CC(C)NC(=O)Cn1c(=O)nc(-c2ccccc2F)c2cc(Cl)ccc21 | 0 | 0 | 0 | 0 | 0 | 0
CC(=O)N1CCc2c(sc3c2c(=O)n(-c2ccc(C)cc2)c(=O)n3CC(=O)Nc2ccccc2)C1 | 0 | 0 | 0 | 0 | 0 | 0
COc1ccc(NC(=O)c2nnn(CC(=O)Nc3ccc(C)c(C)c3)c2N)cc1OC | 0 | 0 | 0 | 0 | 0 | 0
CCC1=Nc2cc(C(=O)NC3CCCC3)ccc2Sc2ccc(Br)cc21 | ? | ? | 0 | 0 | 10µM | 0
COc1ccccc1NC(=O)c1cnc(SCC(=O)N2CCOCC2)n(C)c1=O | 0 | 0 | 0 | 0 | 10.7µM | 0
COc1cc(NC(=O)c2cccc3c2C(=O)N(C2CCCCC2)C3)cc(OC)c1OC | ? | 0 | 0 | 15µM | ? | 0
Clc1cc(Cl)cc(CNc2ncncc2-c2ccc3c(c2)OCO3)c1 | - | - | - | - | - | 0
Cc1ccc(C(N)=O)cc1Nc1nccc(-c2cn(C(C)C)c3cnccc23)n1 | - | - | - | - | - | 0
CCOc1ccccc1NS(=O)(=O)c1ccc(-c2cnc(C3CC3)o2)cc1 | 0 | ? | 0 | ? | ? | 0
CC(C)(C)c1ccc(C(=O)NCC(c2cccs2)S(=O)(=O)c2ccccc2)cc1 (centres undefined) | ? | 0 | 0 | 0 | ? | 0
Cc1ccc2scc(N3CCC(C)CC3)c(=O)c2c1 | 0 | 20µM | ? | 0 | ? | 0
COc1cc(NC(=O)c2cc(-c3ccc(Cl)c(Cl)c3)on2)cc(OC)c1OC | - | 25µM | ? | 0 | - | ?
COC(=O)c1ccc(NS(=O)(=O)c2ccc3[nH]c4c(c3c2)CCCC4)cc1 | 0 | 0 | 0 | 0 | ? | 0
O=C(CSc1nc(-c2ccccc2)[nH]c1-c1ccccc1)Nc1ccc2c(c1)OCO2 | 35µM | ? | 0 | ? | ? | 0
O=c1ncn2nc(Sc3ccc(F)cc3F)ccc2c1-c1c(Cl)cccc1Cl | - | - | - | - | - | 0
CCCN(C(=O)c1cc2c(s1)-c1ccccc1SC2)c1ccccc1F | 0 | 20µM | 0 | 0 | ? | 0
CC(C)(C)c1ccc(C(=O)Nc2nnc3n2CCS3)cc1 | 0 | ? | 10µM | ? | ? | 0
CNC(=O)c1ccc(Nc2cc(Nc3ccccc3S(=O)(=O)C(C)C)c3cc[nH]c3n2)nc1 | - | - | - | - | - | 0
COc1ccc(-c2c(C)nn3c(C(F)(F)F)cc(-c4ccccc4)nc23)cc1OC | 0 | 0 | 0 | 0 | 0 | 0
CN(C)c1ccc(/C=C(\C#N)c2nc3ccccc3c(=O)[nH]2)cc1 | 0 | ? | 0.32µM | 0 | ? | 0
C=C1C(=CC=C2CCCC3(C)[C@@H]([C@H](C)C=CC=CC(O)(CC)CC)CC[C@@H]23)C[C@@H](O)C[C@@H]1O (some centres undefined) | - | - | - | - | - | 0
CCC(=O)O[C@]1(C(=O)CO)CC[C@H]2[C@@H]3CCC4=CC(=O)CC[C@]4(C)[C@@H]3CC[C@@]21C | - | - | - | - | - | 0
Cc1cc([C@@H](C)Nc2ccccc2C(=O)O)c2nc(N3CCOCC3)cc(=O)n2c1 | - | - | - | - | - | 0
Cc1ccc(OCC(O)Cn2c(=N)n(CCN3CCCCC3)c3ccccc32)cc1 (centres undefined) | ? | 13µM | 0 | - | ? | 8.9µM
SMILES | S16 F2sN tox | p53null 39C kill | p53null 32C tox | mTORC1 inh | PMP22 txn | OvCa metastasis
CCOc1ccc(-c2nnc(-c3ccccc3)o2)cc1 | - | 12.6µM | ? | - | - | -
COC(=O)c1cc(S(=O)(=O)N2CCN(c3cccc(C)c3)C(C)C2)cn1C (centres undefined) | 0 | 13µM | 0 | 0 | 0 | 0
COc1cc(C2CC(=O)c3c([nH]c(C(=O)OCc4ccc(C)cc4)c3C)C2)cc(OC)c1OC (centres undefined) | 0 | ? | 0 | 0 | ? | 0
Cn1cc(-c2ccc3nnc(C(F)(F)c4ccc5ncccc5c4)n3n2)cn1 | - | - | - | - | - | 0
CS(=O)(=O)c1ccc(Sc2nc3ccccc3s2)c([N+](=O)[O-])c1 | - | - | 12.6µM | - | - | -
O=C(Nc1cc(Cl)cc(Cl)c1)c1ccc(F)c(S(=O)(=O)NC2CCCCC2)c1 | 0 | 20µM | ? | ? | ? | 0
Fc1ccccc1Cc1cn2cc(-c3ccc(Cl)cc3)nc2s1 | 0 | ? | ? | 0 | 0 | 0
COC[C@@H](c1ccc(C(F)(F)F)cc1)N1CCN(C2(C)CCN(C(=O)c3c(C)ncnc3C)CC2)C[C@H]1C | - | - | - | - | - | 0
CO[C@H]1C[C@@H]2CC[C@@H](C)[C@@](O)(O2)C(=O)C(=O)N2CCCC[C@@H]2C(=O)O[C@H]([C@H](C)C[C@@H]2CC[C@H](OP(C)(C)=O)[C@H](OC)C2)CC(=O)[C@H](C)C=C(C)[C@@H](O)[C@@H](OC)C(=O)[C@H](C)C[C@H](C)C=CC=CC=C1C | - | - | - | - | - | 0
COc1ccc(-c2cc(C(F)(F)F)nc(NCCc3ccccc3)n2)cc1 | ? | 0 | 0 | 0 | 0 | 0
Cc1cc(S(=O)(=O)Nc2ccc(O)c(Sc3nc4ccccc4s3)c2)ccc1Cl | ? | 0 | 0 | 0 | ? | 0
CCCCCn1c(=O)[nH]c2cc(C(=O)NCc3ccc(Cl)cc3)ccc2c1=O | 0 | 0 | 0 | 0 | 0 | 0
COc1ccc2nc3sc(C(=O)Nc4cc(Cl)c(OC)cc4OC)cc3cc2c1 | 0 | 10µM | 0 | 0 | 0 | 0
C=C1C[C@@]2(O)O[C@@]3(C[C@H]2C(C)C)[C@H](C)CC[C@H]13 | - | - | - | - | - | 0
COc1cc(-c2nc(SCC(=O)Nc3ccc4c(c3)OCO4)c(-c3ccccc3)[nH]2)cc(OC)c1OC | ? | ? | 0 | 0 | 0 | ?
COc1ccc(C(=O)COC(=O)c2cccc(NC(=O)c3ccc(OC)c(OC)c3)c2)cc1 | 0 | ? | 16µM | 0 | 0 | 0
Cc1ccc(CNC(=O)c2ccc(Cn3c(=O)c4ccccc4n(CC(=O)Nc4ccc(C)cc4)c3=O)cc2)cc1 | ? | 0 | 0 | 0 | ? | 0
Nc1ccc2oc(-c3ccccn3)nc2c1 | - | 0 | 11µM | - | - | -
Cc1ccc(C(=O)Nc2nnc(SCC(=O)N3CCCc4ccccc43)s2)cc1 | - | - | 1.3µM | - | - | -
O=S(=O)(Nc1cccc(-c2ccc(N3CCCCC3)nn2)c1)c1cccc(F)c1 | - | 10µM | ? | 0 | - | 0
Cc1ccc(-n2ncc3c(N4CCCCCC4)ncnc32)cc1 | 0 | 0 | 3.16µM | 0 | ? | 0
Cc1cc(C)c(S(=O)(=O)NCCc2csc3nc(-c4ccc(Cl)cc4)nn23)c(C)c1 | ? | 20µM | 0 | 0 | ? | 0
Cc1ccc2sc(-c3ccc(N)cc3)nc2c1 | 0 | 1.6µM | 2µM | 0 | 0 | 0
Cc1ccc2occ(CC(=O)Nc3ccc(Cl)c(C(F)(F)F)c3)c2c1 | ? | 15.8µM | 0 | 11.7µM | ? | 0
O=C(NCc1cccs1)c1ccc(CSc2nc3cccnc3n2Cc2ccccc2)cc1 | ? | 0 | 0 | 0 | 0 | 0
